The values that follow come from PubChem BioAssay.

A short description of assay [1]: compounds binding Alexa647 anti-His antibody – biochemical, small-molecule microarray, 635 nm fluorescence, artefact control for SMM control protein annotation, primary screen (AID 1128).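 Note: score merges feature fluorescence with signal-to-noise for each printed compound spot.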 Particulars: higher = more signal.
For assay [2], the system named is Human papillomavirus type 1a E7 protein (residues 1-88). Kind of assay: HPV1a E7 small-molecule binders, primary screen, biochemical, small-molecule microarray, residues 1-88, 635 nm (AID 1129). The settings on record: small-molecule microarray binding, fluorescence 635 nm; higher = more signal.
The target in assay [3] is Focal adhesion kinase 1 (Homo sapiens) (UniProt Q05397). As to the kind of experiment: PTK2 protein binding on printed compound slides – biochemical, small-molecule microarray, 635/667 nm fluorescence, BSA, DTT, primary screen (AID 1130).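 Note: composite of spot emission at 667 nm and signal to noise over triplicate slides.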 Particulars: 635 nm fluorescence, higher = more signal.
Sequence of Focal adhesion kinase 1 (Homo sapiens) (Q05397 whole entry, looked up): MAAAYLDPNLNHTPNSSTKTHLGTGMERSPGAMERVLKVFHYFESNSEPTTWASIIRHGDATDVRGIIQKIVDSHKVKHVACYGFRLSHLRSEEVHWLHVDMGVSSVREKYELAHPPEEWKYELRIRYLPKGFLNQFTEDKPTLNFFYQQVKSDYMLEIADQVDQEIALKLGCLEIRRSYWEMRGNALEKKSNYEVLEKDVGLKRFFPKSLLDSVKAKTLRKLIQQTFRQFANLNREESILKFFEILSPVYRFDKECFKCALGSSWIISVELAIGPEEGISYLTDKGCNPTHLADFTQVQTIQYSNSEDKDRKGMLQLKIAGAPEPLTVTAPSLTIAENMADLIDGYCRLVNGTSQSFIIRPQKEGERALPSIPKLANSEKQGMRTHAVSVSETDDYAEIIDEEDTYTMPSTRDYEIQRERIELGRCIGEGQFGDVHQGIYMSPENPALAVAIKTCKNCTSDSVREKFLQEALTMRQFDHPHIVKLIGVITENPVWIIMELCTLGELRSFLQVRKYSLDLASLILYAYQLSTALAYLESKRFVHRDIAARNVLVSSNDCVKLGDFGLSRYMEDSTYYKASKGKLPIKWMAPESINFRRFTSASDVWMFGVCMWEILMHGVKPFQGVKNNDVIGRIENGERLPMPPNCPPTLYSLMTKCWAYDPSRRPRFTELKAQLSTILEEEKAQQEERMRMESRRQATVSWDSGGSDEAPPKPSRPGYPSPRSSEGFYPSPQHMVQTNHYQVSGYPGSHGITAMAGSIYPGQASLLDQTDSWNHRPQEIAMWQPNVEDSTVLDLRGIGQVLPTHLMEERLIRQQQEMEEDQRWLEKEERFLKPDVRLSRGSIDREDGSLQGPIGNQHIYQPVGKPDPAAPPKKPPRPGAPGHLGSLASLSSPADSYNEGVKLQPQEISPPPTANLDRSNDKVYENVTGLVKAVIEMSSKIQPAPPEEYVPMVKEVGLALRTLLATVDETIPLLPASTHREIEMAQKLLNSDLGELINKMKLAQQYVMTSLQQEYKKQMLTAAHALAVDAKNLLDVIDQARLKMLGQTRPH
The subject of assay [4] is Fibrinogen (Alexa647-labelled). As to the kind of experiment: Alexa647-fibrinogen binding to printed small molecules – biochemical, small-molecule microarray, 635/667 nm fluorescence, artefact control for SMM control-protein annotation, profiling panel (AID 1131).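 Note: z-score merges 667 nm fluorescence with per-spot signal-to-noise over triplicate slides.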 Particulars: fibrinogen-A647 binding fluorescence, higher = more signal.
Assay [5] concerns the target Follistatin (Homo sapiens) (UniProt P19883). Kind of assay: FST protein binding to printed compounds – biochemical, small-molecule microarray, 635/667 nm fluorescence, primary screen (AID 1132). The settings on record: 635 nm fluorescence, higher = more signal.
The target of assay [6] is Fibroblast growth factor 2 (Homo sapiens) (UniProt P09038). As to the kind of experiment: basic fibroblast growth factor binding to printed compounds – biochemical, small-molecule microarray, 635/667 nm fluorescence, primary screen (AID 1133). The settings on record: FGF2, fluorescence 635/667, higher = more signal.
Sequence of Fibroblast growth factor 2 (Homo sapiens) (P09038 whole entry, looked up): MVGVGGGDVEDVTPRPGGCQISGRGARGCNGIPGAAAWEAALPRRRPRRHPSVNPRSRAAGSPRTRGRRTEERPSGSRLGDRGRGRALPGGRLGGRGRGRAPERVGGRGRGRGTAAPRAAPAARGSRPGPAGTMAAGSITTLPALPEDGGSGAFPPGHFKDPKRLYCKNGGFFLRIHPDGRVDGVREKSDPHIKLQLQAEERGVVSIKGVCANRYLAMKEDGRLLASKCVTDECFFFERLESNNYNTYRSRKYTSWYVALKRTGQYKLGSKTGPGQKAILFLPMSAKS
Assay [7] is described as follows: JC-1 mitochondrial potential readout, lung cancer cells – cell-based, A549, JC-1 fluorescence, basal, 24 h, 100 nL, profiling panel (AID 1138).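 Note: A549 lung adenocarcinoma cells under basal conditions with no added stimulus; test concentration not given here.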 The settings on record: higher = more signal.
Another assay deals with Lefty1. As to the kind of experiment: Lefty1 protein binding to printed compounds – biochemical, small-molecule microarray, 635/667 nm fluorescence, primary screen (AID 1139). The settings on record: fluorescence 635/667, higher = more signal.
In assay [8] the test system is wheat germ agglutinin (Triticum aestivum), Alexa647-labelled. As to the kind of experiment: Alexa647-WGA lectin binding to printed small molecules – biochemical, small-molecule microarray, 635/667 nm fluorescence, artefact control for SMM control-protein annotation, profiling panel (AID 1140).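 Note: score merges 667 nm feature emission with signal to noise over triplicate slides.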 The settings on record: WGA-A647 binding, 635 nm fluorescence, higher = more signal.

For assay [9], the target named is Luciferin 4-monooxygenase (Photinus pyralis) (UniProt P08659). As to the kind of experiment: inhibition of purified Photinus pyralis luciferase – biochemical, luminescence, purified enzyme, 2006 set, primary screen (AID 1141).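 Note: cell-free assay with purified firefly luciferase at 100 ng per well in PBS; test concentration not given here.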 The settings on record: purified firefly luciferase, SteadyGlo luminescence, 30 min; higher = more signal, called active from +8 up or from −8 down.
Sequence of Luciferin 4-monooxygenase (Photinus pyralis) (P08659 whole entry, looked up): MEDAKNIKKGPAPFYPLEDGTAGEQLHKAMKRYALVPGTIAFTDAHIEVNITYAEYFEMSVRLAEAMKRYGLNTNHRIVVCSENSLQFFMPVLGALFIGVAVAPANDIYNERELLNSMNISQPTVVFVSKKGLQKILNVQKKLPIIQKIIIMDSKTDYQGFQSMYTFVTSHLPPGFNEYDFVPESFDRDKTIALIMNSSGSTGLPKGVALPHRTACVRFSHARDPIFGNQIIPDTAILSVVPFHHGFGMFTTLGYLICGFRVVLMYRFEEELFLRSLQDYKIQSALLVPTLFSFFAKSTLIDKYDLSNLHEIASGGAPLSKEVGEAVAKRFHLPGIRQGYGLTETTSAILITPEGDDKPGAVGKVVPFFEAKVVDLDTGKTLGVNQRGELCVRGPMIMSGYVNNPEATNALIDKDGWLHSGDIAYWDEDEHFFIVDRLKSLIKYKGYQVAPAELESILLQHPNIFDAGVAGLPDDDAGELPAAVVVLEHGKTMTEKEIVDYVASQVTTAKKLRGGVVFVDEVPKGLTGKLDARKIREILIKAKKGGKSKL

Assay [10] relates to Wnt5a (protein binding on small-molecule microarray). As to the kind of experiment: small molecules binding Wnt5a protein – biophysical, small-molecule microarray, 635/667 nm fluorescence, primary screen (AID 1142).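 Note: fluorescence read at 667 nm with signal to noise per printed feature.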 Particulars: 635 nm fluorescence, higher = more signal.
Assay [11] is described as follows: ATP-based viability of Huh7 replicon cells – cell-based, CellTiter-Glo luminescence, basal, 48 h, cytotoxicity control for HCV replication inhibitor project, primary screen (AID 1143).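 Note: Huh7 hepatoma cells carrying a hepatitis C replication reporter with no stimulus; test concentration not given here.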 Particulars: higher = more signal, called active from +8 up or from −8 down. In general terms: Replicon systems follow genome replication, usually without infectious particles.
A short description of assay [12]: Pseudomonas biofilm growth suppression – PAO1 strain, BacTiter-Glo luminescence, LB-PBS, primary screen (AID 1144). The settings on record: P. aeruginosa PAO1 biofilm, 12 h, higher = more signal.
Assay [13] can be described thus: basal CRE-LacZ reporter activity in PC12 – cell-based, unstimulated, primary screen (AID 1145). The settings on record: no forskolin, luminescence, 4.5 h, higher = more signal, called active from +8 up or from −8 down.
A short description of assay [14]: forskolin-driven CRE-LacZ activity in PC12 – cell-based, CRE-LacZ reporter, forskolin-stimulated, primary screen (AID 1146).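 Note: PC12 cells with 6xCRE LacZ reporter stimulated by forskolin 10 µM; beta-galactosidase reporter signal reflecting CREB driven transcription.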 The settings on record: luminescence, 4.5 h, higher = more signal, called active from +8 up or from −8 down.
In assay [15] the target is Streptavidin (Streptomyces avidinii) (UniProt P22629). Kind of assay: compounds binding control protein streptavidin – biophysical, small-molecule microarray, 635/667 nm fluorescence, artefact control for SMM compound annotation, primary screen (AID 1147).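 Note: signal reflects streptavidin binding to arrayed compounds as a control protein.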 Particulars: higher = more signal.
Sequence of Streptavidin (Streptomyces avidinii) (P22629 whole entry, looked up): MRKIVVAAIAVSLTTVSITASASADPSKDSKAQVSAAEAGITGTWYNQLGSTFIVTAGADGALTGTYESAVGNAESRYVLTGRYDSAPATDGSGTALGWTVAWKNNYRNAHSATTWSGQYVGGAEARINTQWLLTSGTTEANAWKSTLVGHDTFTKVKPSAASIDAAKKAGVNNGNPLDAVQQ
Assay [16] in a line: probe aInhba binding on compound microarray – biochemical, small-molecule microarray, 635/667 nm fluorescence, primary screen (AID 1148).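 Note: score merges 667nm spot fluorescence with signal-to-noise for antibody binding to printed compounds.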 Particulars: higher = more signal.
Assay [17] addresses Torsin-1A (Homo sapiens) (UniProt O14656). Kind of assay: TOR1A wild-type binding on microarray – cell lysate, small-molecule microarray, lysate, 635/667 nm, primary screen (AID 1149). The settings on record: COS7 hTOR1A-WT lysate, 635 nm fluorescence, higher = more signal.
For assay [18] the target is unchanged. Kind of assay: torsin A mutant lysate binding on microarrays – cell lysate, small-molecule microarray, COS7 lysate, 635/667 nm fluorescence, primary screen (AID 1150).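 Note: score pools 667 nm emission and signal to noise measuring lysate protein binding.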 The settings on record: COS7 hTOR1A mutant lysate, 635 nm fluorescence, higher = more signal.
The test system of assay [19] is Sonic hedgehog protein (Shh). As to the kind of experiment: Sonic hedgehog microarray binding compounds – biochemical, small-molecule microarray, 635/667 nm fluorescence, primary screen (AID 1151).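 Note: Shh protein binding to compounds spotted on small-molecule microarray slides; score combines spot fluorescence intensity with signal-to-noise across triplicate slides.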 Particulars: 635 nm fluorescence, higher = more signal.

Activity calls are given as the source filed them. Unless noted, the rule behind the calls is not given here.

Sequence of Torsin-1A (Homo sapiens) (O14656 whole entry, looked up): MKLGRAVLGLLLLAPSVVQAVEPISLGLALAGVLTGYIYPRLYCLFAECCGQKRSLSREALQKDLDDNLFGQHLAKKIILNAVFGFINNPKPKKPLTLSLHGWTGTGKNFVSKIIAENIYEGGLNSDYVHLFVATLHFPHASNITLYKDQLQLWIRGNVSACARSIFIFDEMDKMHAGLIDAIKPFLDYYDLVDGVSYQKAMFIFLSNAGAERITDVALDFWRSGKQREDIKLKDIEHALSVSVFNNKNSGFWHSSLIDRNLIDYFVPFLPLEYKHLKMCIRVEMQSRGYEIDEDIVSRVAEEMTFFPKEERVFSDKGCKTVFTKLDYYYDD
Sequence of Follistatin (Homo sapiens) (P19883 whole entry, looked up): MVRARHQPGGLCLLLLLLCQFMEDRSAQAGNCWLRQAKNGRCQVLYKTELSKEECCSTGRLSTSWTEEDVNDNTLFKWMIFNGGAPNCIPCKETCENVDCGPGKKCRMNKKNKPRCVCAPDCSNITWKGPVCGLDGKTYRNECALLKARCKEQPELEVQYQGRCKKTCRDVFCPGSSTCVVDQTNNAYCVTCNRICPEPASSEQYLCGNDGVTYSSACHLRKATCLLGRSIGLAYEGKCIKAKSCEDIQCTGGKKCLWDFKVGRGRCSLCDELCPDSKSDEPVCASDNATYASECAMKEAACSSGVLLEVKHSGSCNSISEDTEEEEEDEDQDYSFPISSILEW

For the molecule `CC(C)OC(=O)C=C1C[C@@H](c2ccccn2)O[C@@H](c2ccccn2)O1`, the composite z-score in assay [1] is 0.772; in assay [2], -0.0007; in assay [3] it was -0.19; in assay [4], 0.0108; in assay [5], 1.34; in assay [6] it was 0.935. The composite z-score is 1.53 in the assay on Lefty1; 0.372 in assay [8]; 0.144 in assay [10]; 0.546 in assay [15]; -0.0001 in assay [16]; 0.0581 with Torsin-1A (Homo sapiens) [17]. Moreover, the composite z-score was determined as 0.0457 with Torsin-1A (Homo sapiens) [18] and 1.7 in assay [19]. Besides, the z-score is 0.0752 in assay [7]; 0.633 (inactive) in assay [9]; -0.891 (inactive) in assay [11]; 0.589 (inactive) in assay [12]; -0.0137 (inactive) in assay [13]; -0.322 (inactive) in assay [14].

With `O=C(c1ccccc1)N1C(=O)[C@@]2(Cc3ccccc31)N=C(c1ccc(OCCCO)cc1)O[C@H]2c1ccccc1`, the composite z-score in [1] was 1.39; in [2] it was 1.21; in assay [3], 1.23; in assay [4], 0.657; in assay [5], 1.4; in [6] it was 1.45. Moreover, the composite z-score with Lefty1 is 0.856; in assay [8] it was 0.811; in assay [10], 0.54; in assay [15], 0.353; in assay [16], 0.346; in the assay with Torsin-1A (Homo sapiens) [17], 0.388. The composite z-score with Torsin-1A (Homo sapiens) [18] was determined as 1.01; in [19], 1.27. In addition, the z-score in assay [7] was -1.02; in assay [9], -1.14 (inactive); in assay [11] it was -4.44 (inactive); in assay [12] it was 0.849 (inactive); in assay [13], 1.11 (inactive); in [14], 1.28 (inactive).

With `C=CCNC(=O)[C@@H]1[C@H]2C(=O)O[C@H](c3ccccc3)[C@H](c3ccccc3)N2[C@H](c2ccc(O)cc2)[C@@]12C(=O)N(C(=O)OCCOC)c1ccc(C#CCNC(N)=O)cc12`, the composite z-score in [1] came out at 0.2; in assay [2], 1.16; in assay [3], 1.23; in assay [4] it was 0.746; in [5] it was 1.18; in assay [6], 1.45. Besides, the composite z-score in the assay on Lefty1 is 1.03; in [8] it was 0.834; in [10] it was 0.468; in assay [15], 0.61; in assay [16], -0.131; with Torsin-1A (Homo sapiens) [17], 0.699. Moreover, the results for the composite z-score (with Torsin-1A (Homo sapiens) [18]; in assay [19]) were 0.594 and 1.45, respectively. In addition, the z-score in assay [7] was -0.564; in assay [9], -1.43 (inactive); in assay [11], -2.23 (inactive); in assay [12], -0.298 (inactive); in assay [13], 0.35 (inactive); in [14], 0.273 (inactive).

As to `CC(C)c1ccc(NN2C(C(O)c3ccc(B(O)O)cc3)C=CC3C(=O)N(c4ccccc4)C(=O)C32)cc1` (stereo not given), the composite z-score in assay [1] is 1.24; in assay [2], 1.2; in assay [3], 0.581; in [4] it was 0.952; in [5] it was 1.32; in assay [6], -0.159. For the same molecule, the composite z-score in the assay with Lefty1 was 0.481; in [8], 0.783; in assay [10], 0.262; in assay [15], 1.26; in [16] it was 0.108; with Torsin-1A (Homo sapiens) [17] it was 0.201. Also, the composite z-score stood at 1.26 in the assay with Torsin-1A (Homo sapiens) [18] and 0.528 in [19]. In addition, the z-score in assay [7] is -0.641; in [9] it was -6.16 (inactive); in [11], -0.0793 (inactive); in [12] it was -1.06 (inactive); in assay [13] it was 0.815 (inactive); in assay [14], 1.65 (inactive).

In the case of `COc1ccc(C#Cc2ccc3c(c2)[C@]2(C(=O)N3)[C@H](C(=O)NC[C@H](O)c3ccccc3)[C@H]3C(=O)O[C@H](c4ccccc4)[C@H](c4ccccc4)N3[C@@H]2c2ccc(O)cc2)cc1`, the composite z-score in assay [1] came out at 2.71; in [2], 1.23; in assay [3], 0.521; in [4], 0.901; in [5], 1.08; in assay [6], 0.811. In addition, the composite z-score with Lefty1 is 0.767; in [8], 0.947; in assay [10], 0.288; in [15] it was 0.539; in assay [16], -0.128; in the assay with Torsin-1A (Homo sapiens) [17] it was 0.179. In addition, the composite z-score with Torsin-1A (Homo sapiens) [18] is 0.587; in assay [19] it was 1.24. The z-score in [7] is -1.57; in [9] it was 0.656 (inactive); in [11], -2.62 (inactive); in [12], -1.1 (inactive); in assay [13] it was -0.141 (inactive); in assay [14] it was -0.301 (inactive).
